Shiga toxin inh: blocks Shiga toxin action in Vero cells; Vero cells, Shiga toxin protein synthesis inhibition reporter; inhibition, % at 38.7 µM; 290,000 tested, 9.2% active; AID 2315; in the data active means inhibition mostly above about 28%, no sharp cut-off; inactive means mostly below about 43%; further: 0% is about no effect
LmPK inhibitor: LmPK (Leishmania mexicana) enzyme inhibition. Potency, µM (highest dose often 57.5 µM), for the others: at the highest dose activity change, negative = inhibition, hits mostly inhibitors. purified LmPK, Kinase-Glo ATP luminescence, 1 h. 290,000 tested, 0.37% active; further: potency means the concentration at half of the fitted maximal effect; on the % scale 0 is the no-effect control and ±100 the full control effect
Target sequence (Q27686 whole entry, looked up): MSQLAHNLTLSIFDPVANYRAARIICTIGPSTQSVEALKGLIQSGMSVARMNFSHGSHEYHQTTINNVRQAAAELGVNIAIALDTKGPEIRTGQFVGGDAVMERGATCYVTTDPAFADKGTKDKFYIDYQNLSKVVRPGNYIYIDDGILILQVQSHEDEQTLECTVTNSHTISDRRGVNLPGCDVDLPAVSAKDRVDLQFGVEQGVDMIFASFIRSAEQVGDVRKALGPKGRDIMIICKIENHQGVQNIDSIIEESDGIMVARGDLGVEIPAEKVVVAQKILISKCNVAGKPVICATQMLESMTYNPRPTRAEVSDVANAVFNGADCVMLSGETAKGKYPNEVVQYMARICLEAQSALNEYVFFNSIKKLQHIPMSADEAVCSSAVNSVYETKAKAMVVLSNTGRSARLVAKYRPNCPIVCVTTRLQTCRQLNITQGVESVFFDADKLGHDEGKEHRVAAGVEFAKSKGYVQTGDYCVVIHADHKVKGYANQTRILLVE
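In 50 mM imidazole pH 7.2 with 7 mM MgCl2, LmPK (0.1 nM) turned over PEP (0.5 mM) and ADP (0.1 mM) for 1 h at room temperature. Luciferase read-out of ATP.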
RE007 growth inh: less growth of the S. pombe RE007 Vpr strain | S. pombe RE007 Vpr strain, BacTiter-Glo ATP luminescence, 24 h | Potency, µM (titrated, usually from 92.2 µM), without a hit: top-dose activity change, negative = less growth, hits mostly inhibitors | 360,000 tested, 0.21% active | AID 651644; active means well fitted falling curve with a large enough effect; inconclusive means small, poorly fitted or top-dose-only effect; inactive means no such curve, though single readings can be large or run the other way; further: potency means the concentration at half of the fitted maximal effect; on the % scale 0 is the no-effect control and ±100 the full control effect; nearly all actives have a fitted effect of over 50% in size
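Fission yeast RE007 carrying one integrated HIV-1 vpr copy, seeded at OD 0.01 in PMG+AL medium with 23 nL pinned compound. Grown 24 h at 30 degrees; viability read by BacTiter-Glo luminescence after 5 min.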
CHX counter: affects cycloheximide protein synthesis inhibition readout, counter-screen. cell reporter, cycloheximide protein synthesis inhibition counterscreen. max response, %. 300,000 tested, 12% active; in the data active means max response mostly above about 13%, no sharp cut-off; inactive means mostly below about 14%; further: read at 38.3 µM for the half of the compounds with a filed dose; 0% is about no effect
TbPYK inhibitor: T. brucei pyruvate kinase inhibition; TbPYK enzyme, Kinase-Glo Plus ATP luminescence, 45 min; Potency, µM (doses to about 76.8 µM), inactives show at the top dose activity, negative = inhibition, hits mostly inhibitors; 410,000 tested, 0.12% active; further: potency means the concentration at half of the fitted maximal effect; on the % scale 0 is the no-effect control and ±100 the full control effect; nearly all actives have a fitted effect of over 50% in size
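Assay buffer: 50 mM TEA pH 7.2, 100 mM KCl, 10 mM MgCl2, 0.05% BSA, 0.01% Tween-20. Pyruvate kinase from T. brucei plus substrate met compound, then ADP (130 uM final). Luminescence was read post 45 min RT.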
FBPA Giardia inh: blocks Giardia fructose-bisphosphate aldolase activity. A8B2U2. purified Giardia FBPA. Potency, µM (titrated, usually from 59.6 µM), for the others: top-dose activity, negative = inhibition, usual class: inhibitors. 290,000 tested, 0.71% active. AID 2451; further: potency means the concentration at half of the fitted maximal effect; on the % scale 0 is the no-effect control and ±100 the full control effect; nearly all actives have a fitted effect of over 55% in size
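Giardia FBPA (40 nM reagent) was preincubated 10 min at RT with compound (up to 57.5 uM final), then substrate plus GAPDH/TPI/NAD/arsenate coupling system with diaphorase/resazurin was added; resorufin fluorescence (525/598 nm) was read after 20 min.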
An asterisk follows results filed as active; ? = inconclusive; . = no result given. Many of the other results were omitted from the sample, so hits are more common in it than they were. Unless noted, the call rests on the fitted dose curve; in most records, active means well fitted curve in the direction sought with a large enough effect; inconclusive means small, poorly fitted or top-dose-only effect, or another doubt; inactive means no such curve, though single readings can be large; an effect the other way counts as inactive or inconclusive.

SMILES	Shiga toxin inh	LmPK inhibitor	RE007 growth inh	CHX counter	TbPYK inhibitor	FBPA Giardia inh
CCOC(=O)c1cc(C#N)c(N2CCN(C)CC2)nc1-c1ccccc1	-8	-3%	-13%	-3	-6%	-3%
CCN(CC)c1ccc(C=Nc2ccc(N(C)C)cc2)c(O)c1	91*	3%	-26%	54*	-23%	?
O=C(CSc1ncccn1)c1ccccc1Br	35*	7%	-25%	26*	-30%	-26%
COc1ccccc1-c1noc(CCC(=O)Nc2ccc(C)cc2C)n1	.	.	.	.	-9%	.
CCSc1nc(-c2ccc(OC)cc2)nc2c1Cc1c(CO)cnc(C)c1O2	.	.	.	.	-6%	.
O=C(N/N=C/c1ccc(OC(=O)c2ccc3c(c2)OCO3)cc1)c1cncc(Br)c1	-9	1%	4%	-2	-3%	-1%
COc1ccc(S(=O)(=O)c2cc(NS(=O)(=O)c3ccc(Cl)cc3)c(C)c(C)c2O)cc1	.	.	.	.	7%	.
CCOC(=O)C1CCN(C(=O)COC(=O)c2cccc(F)c2)CC1	72*	-10%	-8%	22*	4%	-1%
CCOc1ccc(N(CC(=O)NCCSCc2ccccc2Cl)S(C)(=O)=O)cc1	-12	-3%	6%	1	-12%	8%
COc1ccc(Cn2c(C3CC3)nc3ccc(NC(C)=O)cc3c2=O)cc1	121*	-22%	2%	57*	-9%	-11%
CCOc1cc(S(=O)(=O)NCc2ccco2)c(OCC)cc1-n1cnnn1	76*	1%	-3%	34*	-4%	9%
COc1ccc(NC(=O)c2ccc(Br)o2)c([N+](=O)[O-])c1	41	-12%	-2%	19*	-8%	6%
Cc1c(C(=O)NCc2cccnc2)sc2nc(-c3ccccc3)cn12	31*	-14%	0%	24*	-11%	5%
C=C[C@@]1(C)CC(=O)[C@@]2(O)[C@@]3(C)[C@@H](O)CCC(C)(C)[C@@H]3[C@H](OC(=O)CCN(C)C)[C@H](OC(C)=O)[C@@]2(C)O1	.	.	.	.	.	1%
Cc1ccc(C(=O)Nc2ccc(N3CCN(C)CC3)cc2)cc1	56*	1%	-12%	34*	-7%	4%
COc1cc(NS(=O)(=O)c2ccc3c(c2)CCN3S(C)(=O)=O)cc(OC)c1	.	.	.	.	3%	.
CC1=CC23C(=O)C(C=C(CO)[C@@H](O)[C@]2(O)[C@H]1O)[C@H]1[C@@H](C[C@H]3C)C1(C)C (some centres not stated)	-3	.	.	-2	.	3%
O=S(=O)(/N=C(/Nc1ccccn1)c1ccccc1)c1ccccc1	12	11%	12%	3	4%	5%
Cc1ccc(NC(=O)c2cc3ccccc3o2)cc1Cl	111*	-10%	-5%	47*	2%	-19%
COc1cc(C2CC(=O)c3c(O)cc(O)cc3O2)ccc1O (configuration not stated)	-10	0%	-3%	-1	0%	9%
COc1ccc(NC(=O)CS(=O)c2ccccc2Cl)cc1 (configuration not stated)	36	-3%	4%	15*	-6%	.
COc1cccc(-c2nc(-c3ccc(NC(=O)Cc4ccccc4OC)cc3)no2)c1	43*	2%	-5%	22*	5%	-15%
CC(=O)Oc1ccc2cc(-c3ccccc3)c(=O)oc2c1	53*	?	8%	34*	-11%	-1%
CCc1cccc(NS(=O)(=O)c2cc(-c3cnc(C)o3)ccc2OC)c1	.	.	.	.	-5%	.
Cc1ccc(OCC(=O)N2CCc3ccccc3C2)c(Br)c1	60*	3%	-12%	42*	0%	5%
C=Cc1ccc(Cn2nc(-c3ccc(C)c(S(=O)(=O)N(CC)CC)c3)ccc2=O)cc1	.	.	.	.	-16%	.
COc1ccc(-n2c(C)cc3cc(OC(C)=O)ccc32)cc1	24	-3%	12%	11*	0%	44%
CCc1cc2c(=O)[nH]c(-c3ccccn3)nc2s1	126*	-11%	32µM*	89*	0%	14%
